Source: PubChem
Hits are enriched below; roughly 3.3% of the tested compounds scored in any of these assays.
FXN GAA850 act: frataxin GAA850 promoter activation; HEK293 lucGAA850 FXN promoter luciferase reporter, 24 h; percent of 10 µM SAHA response; activation, % at 6 µM; hit rate 0.56% among 360,000;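 active = activation above the average of all compounds screened plus 3 SD, cutoff fixed separately per campaign, cut at about 7.5% in these data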
Statin myotox sup: suppressors of simvastatin-induced myotoxicity in C2C12 myotubes | ATP luminescence, 48 h; scaled: DMSO 0, geranylgeraniol control 100 | rescue of ATP level, % at 7.49 µM | hit rate 0.78% among 330,000 | AID 602340;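 active = mean ATP rescue above about 67%, or every replicate alone reaching that limit, limit read from the data, passing the limit was not always enough; inconclusive = no clear call, values can overlap the other calls; inactive = mean under the limit and some replicate under it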;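 note: myotubes were challenged with 10 µM simvastatin during compound exposure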
MITF act: MITF TRPM1 promoter activation in melanoma cells; SK-MEL-5 TRPM1-promoter luciferase, 24 h; % of positive control, neutral wells = 0; activation, % at 12.5 µM; hit rate 0.75% among 300,000;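 active = mean activation of at least 80% with every replicate also reaching 80%; inconclusive = mean reaches 80% but some replicate falls short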
Wnt act: Wnt/beta-catenin pathway activation. Wnt/beta-catenin reporter cell assay, activator, plate reader. activation, % at 9.35 µM. hit rate 1.2% among 300,000; in the data active = activation above about 30%, passing the limit was not always enough; inconclusive = no clear call, values can overlap the other calls
esBAF inh: SWI/SNF esBAF complex inhibition; hit rate 2% among 350,000; mouse ES cells, Bmi1-luciferase knock-in reporter, 24 h; 100% = twice the neutral-well signal; reporter increase, % at 12.5 µM; in the data active = activation above about 40%; inconclusive = no clear call, values can overlap the other calls;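 note: a rise in the Bmi1 reporter signal indicates esBAF inhibition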
esBAF Ring1 qPCR: esBAF inhibition confirmed by Ring1 de-repression. 550 tested, under 10 active. shares compounds with esBAF inh. AID 743176. mouse ESC E14, Ring1 mRNA RT-qPCR fold change. fold change at 33 µM;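 active = Ring1 gene expression raised more than 2-fold over untreated cells in both replicates at either tested dose; inconclusive = only one replicate above 2-fold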;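 note: Ring1 transcript normalised to actin housekeeping signal by TaqMan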
Fgf4 repress: esBAF inhibition confirmed by Fgf4 repression. shares compounds with esBAF inh. mouse ESC E14, Fgf4 mRNA qPCR fold change; stronger effect = lower value. Fgf4 expression fold change at 33 µM. hit rate 4% among 550. AID 743177;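 active = Fgf4 expression under 0.8 fold of control in both repeat measurements at one or both tested doses; inconclusive = under 0.8 fold in just a single repeat measurement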;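 note: Fgf4 transcript normalised to actin in duplex TaqMan qPCR; cells exposed to compound for 24 h before lysis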
Bmi1 derepress: confirmation of esBAF inhibitors: Bmi1 de-repression in mouse ESCs; shares compounds with esBAF inh; mouse ESE14 ES cells, Bmi1 mRNA qPCR fold; stronger effect = higher value; fold change at 33 µM; 550 tested, under 10 active;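 active = Bmi1 expression fold change above 6 at either tested concentration, seen in replicate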;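 note: higher fold means more Bmi1 de-repression and stronger esBAF inhibition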
A549 tox SP: kills or reduces viability of A549 cells | 550 tested, under 10 active | shares compounds with esBAF inh | A549 cytotoxicity, plate reader | cell viability change % (negative = cytotoxic), % at 25 µM, hits read low; call rule not given here
HepG2 cytotox SP: cytotoxicity in HepG2 cells. hit rate 4% among 550. shares compounds with esBAF inh. AID 743189. plate reader; stronger effect = lower value. activity change, negative = inhibition, % at 25 µM; in the data active = activity change below about -50%
HEK293 cytotox SP: cytotoxicity in HEK293 cells | shares compounds with esBAF inh | plate reader | activity change, negative = inhibition, % at 25 µM, hits read low | hit rate 3% among 550 | AID 743190; in the data active = activity change below about -38%, passing the limit was not always enough
Large screens that a line does not name were inactive (follow-up assays come after a bar, where shown).

c1ccc(-c2cnnc(N3CCCCC3)n2)cc1	MITF act 86, esBAF inh 55 (no result: Statin myotox sup) | esBAF Ring1 qPCR inactive | Fgf4 repress inactive | Bmi1 derepress inactive | A549 tox SP inactive | HepG2 cytotox SP inactive | HEK293 cytotox SP inactive
O=C(NCc1ccccc1)c1cc2ccccc2o1	none (no result: Wnt act)
Cc1noc(C)c1NC(=O)N(C)C[C@H]1Oc2ccc(NS(=O)(=O)c3ccc(Cl)cc3)cc2CC(=O)N([C@@H](C)CO)C[C@@H]1C	none (no result: FXN GAA850 act, MITF act, Wnt act)
N#Cc1ccc(-c2csc(-c3ccno3)n2)cc1	none (no result: Statin myotox sup, MITF act, esBAF inh)
CCc1ccc2oc(C(=O)Nc3cccnc3)c(C)c2c1	none (no result: MITF act, Wnt act)
O=C(Nc1ccc(Cl)c(Cl)c1)Nc1ccccc1O	esBAF inh 74 (no result: MITF act) | esBAF Ring1 qPCR inactive | Fgf4 repress inconclusive | Bmi1 derepress inactive | A549 tox SP inactive | HepG2 cytotox SP inactive | HEK293 cytotox SP inactive
CC1CCN(C(=O)CCc2nnc(-c3ccccc3)o2)CC1	Wnt act inconclusive, esBAF inh 74 | esBAF Ring1 qPCR inactive | Fgf4 repress inactive | Bmi1 derepress inactive | A549 tox SP inactive | HepG2 cytotox SP inactive | HEK293 cytotox SP inactive
COc1ccc(NC(=O)N[C@H]2CC[C@@H](CCn3cc(-c4ccccn4)nn3)O[C@H]2CO)cc1	none (no result: FXN GAA850 act, MITF act, Wnt act)
CC1(C)Cc2c(c(N3CCCC3)nc3sc(C(=O)Nc4ccccc4)c(N)c23)CO1	esBAF inh 59 | esBAF Ring1 qPCR inactive | Fgf4 repress inactive | Bmi1 derepress inactive | A549 tox SP inactive | HepG2 cytotox SP inactive | HEK293 cytotox SP inactive
O=C(NC1CCCC1)c1cc(-c2ccc(Cl)c(Cl)c2)on1	MITF act 107, esBAF inh 64 | esBAF Ring1 qPCR inactive | Fgf4 repress inactive | Bmi1 derepress inactive | A549 tox SP inactive | HepG2 cytotox SP inactive | HEK293 cytotox SP inactive
CC(C)c1ccc(CNc2ncc(Br)cn2)cc1	MITF act 96, esBAF inh 73 | esBAF Ring1 qPCR inactive | Fgf4 repress inactive | Bmi1 derepress inactive | A549 tox SP inactive | HepG2 cytotox SP -63 | HEK293 cytotox SP inactive
Cc1ccc(CNC(=O)c2ccc(Cn3cc(-c4ccc(C)cc4)nc3-c3ccncc3)cc2)cc1	Wnt act 47, esBAF inh 99 (no result: MITF act) | esBAF Ring1 qPCR inactive | Fgf4 repress inactive | Bmi1 derepress inactive | A549 tox SP inactive | HepG2 cytotox SP inactive | HEK293 cytotox SP inactive
CC1CCc2c(sc(NC(=O)c3cccn3C)c2C(N)=O)C1 (stereo not given)	esBAF inh 71 | esBAF Ring1 qPCR inactive | Fgf4 repress inactive | Bmi1 derepress inactive | A549 tox SP inactive | HepG2 cytotox SP inactive | HEK293 cytotox SP inactive
CS(=O)(=O)c1cccc(-c2csc(N3CCC(C(N)=O)CC3)n2)c1	esBAF inh 68 | esBAF Ring1 qPCR inactive | Fgf4 repress inactive | Bmi1 derepress inactive | A549 tox SP inactive | HepG2 cytotox SP inactive | HEK293 cytotox SP inactive
CCCCc1nc2cc(C(=O)N3CCN(c4nc(C)cnc4C)CC3)ccc2o1	MITF act inconclusive, esBAF inh 64 | esBAF Ring1 qPCR inactive | Fgf4 repress inactive | Bmi1 derepress inactive | A549 tox SP inactive | HepG2 cytotox SP inactive | HEK293 cytotox SP inactive
Cc1cc(C)cc(N(CC(=O)Nc2ccc(-c3nc4ccc(C)cc4s3)cc2)S(C)(=O)=O)c1	Wnt act 39, esBAF inh 47 | esBAF Ring1 qPCR inactive | Fgf4 repress inactive | Bmi1 derepress inactive | A549 tox SP inactive | HepG2 cytotox SP inactive | HEK293 cytotox SP inactive
O=C(Cn1ncc2c3ccccc3n(Cc3ccccc3)c2c1=O)N1CCN(c2ncccn2)CC1	none (no result: Statin myotox sup, MITF act, Wnt act, esBAF inh)
CC(C)C(=O)Nc1ccc2c(c1)C(=O)N(C)[C@H]1CC[C@@H](CC(=O)Nc3ccccc3)O[C@H]1CO2	none (no result: FXN GAA850 act, MITF act, Wnt act)
CN(C)c1ccc(CNc2nc3cc(-c4ccc(F)cc4)sc3c(=O)n2C)cc1	esBAF inh 77 (no result: MITF act) | esBAF Ring1 qPCR inactive | Fgf4 repress inactive | Bmi1 derepress inactive | A549 tox SP inactive | HepG2 cytotox SP inactive | HEK293 cytotox SP inactive
Cc1ccc(S(=O)(=O)N(C)C[C@@H]2OCCCC[C@H](C)Oc3ccc(NS(=O)(=O)c4cn(C)cn4)cc3C(=O)N([C@@H](C)CO)C[C@@H]2C)cc1	none (no result: FXN GAA850 act, Statin myotox sup, MITF act, Wnt act)
CNc1cncc(-c2cccc(OC)c2F)n1	esBAF inh 63 (no result: MITF act) | esBAF Ring1 qPCR inactive | Fgf4 repress inconclusive | Bmi1 derepress inactive | A549 tox SP inactive | HepG2 cytotox SP inactive | HEK293 cytotox SP inactive
COc1cccc2sc(NC(=O)c3ccc(Br)s3)nc12	esBAF inh 68 (no result: Wnt act) | esBAF Ring1 qPCR inactive | Fgf4 repress inactive | Bmi1 derepress inactive | A549 tox SP inactive | HepG2 cytotox SP inactive | HEK293 cytotox SP inactive
O=C(CSc1nnc(-c2ccc(C(F)(F)F)cn2)o1)Nc1cccc(Cl)c1	none (no result: Statin myotox sup, MITF act, esBAF inh)
COc1cccc(N(C(=O)c2cccs2)c2nc3ccccc3s2)c1	esBAF inh 59 (no result: Wnt act) | esBAF Ring1 qPCR inactive | Fgf4 repress inactive | Bmi1 derepress inactive | A549 tox SP inactive | HepG2 cytotox SP inactive | HEK293 cytotox SP inactive
CCOC(=O)c1sc(Nc2nc3ccc(OC)cc3s2)cc1C	none (no result: Statin myotox sup, Wnt act, esBAF inh)
C/C(=N\O)c1ccc2c3ccccc3n(C)c2c1	esBAF inh 58 | esBAF Ring1 qPCR inactive | Fgf4 repress inactive | Bmi1 derepress inactive | A549 tox SP inactive | HepG2 cytotox SP inactive | HEK293 cytotox SP inactive
COc1ccc(-c2cc(C(=O)N3CCN(c4ccccc4)CC3)no2)cc1	esBAF inh 60 | esBAF Ring1 qPCR inactive | Fgf4 repress inactive | Bmi1 derepress inactive | A549 tox SP inactive | HepG2 cytotox SP inactive | HEK293 cytotox SP inactive
O=C(c1cccnc1)N1C[C@H]2[C@@H](c3ccccc31)[C@@H](CO)N2Cc1ccc2c(c1)OCO2	none (no result: FXN GAA850 act, MITF act, Wnt act)
CCOc1ccc(NC(=S)NNc2ccnc3cc(Cl)ccc23)cc1	none (no result: Statin myotox sup, esBAF inh)
Cc1ccc(NC(=O)CN2C(=O)N/C(=C/c3ccccc3OCc3cccc(C(=O)O)c3)C2=O)cc1	none | esBAF Ring1 qPCR inactive | Fgf4 repress inactive | Bmi1 derepress inactive | A549 tox SP inactive | HepG2 cytotox SP inactive | HEK293 cytotox SP inactive
C[C@H](CO)N1C[C@H](C)[C@@H](CN(C)S(=O)(=O)c2ccc(F)cc2)Oc2ccc(NC(=O)CCN3CCOCC3)cc2CC1=O	none (no result: FXN GAA850 act, MITF act, Wnt act)
C[C@@H]1CN([C@@H](C)CO)S(=O)(=O)c2ccc(/C=C/c3ccccc3)cc2O[C@H]1CN(C)C(=O)CN1CCOCC1	none (no result: FXN GAA850 act, MITF act, Wnt act)
